Activity calls are given as the source filed them. Where a call stands in place of a potency, no number is given. Calls come from the whole dose curve; as a rule, active = well fitted curve in the direction sought with a large enough effect in the repeat runs; inconclusive = weak or mixed curves; inactive = flat fitted curve, though single readings scatter.

The test can be described thus: qHTS assay to test for compound auto fluorescence at 590 nm (red) in HepG2 cells (AID 720674). Particulars: HepG2 autofluorescence, red 540/590 nm, 1 h; series mostly up to 91.3 µM. From the text: U.S. Tox21 Program National Center for Advancing Translational Sciences [NCATS] NIH Chemical Genomics Center [NCGC] U.S. Environmental Protection Agency [EPA] National Institutes of Environmental Health Sciences [NIEHS] National Toxicology Program [NTP] U.S. Food and Drug Administration [FDA] Tox21 Assay Overview: Compound auto fluorescence often interferes with screening of the compound library against various biological targets and signaling pathways. Some of these compounds may have fluorophoric properties. Such properties may interfere with the assay outputs resulting in false positives and/or negatives. To decrease such complications and ensure the compound activities are relevant in terms of biological response, the Tox21 10K compound library was screened for auto fluorescence. From the fluorophores used as reporter signals in our screening assays, the auto fluorescence equivalencies of compounds against three fluorophores have been evaluated: Triamterene, Fluorescein and Rose Bengal sodium for blue, green and red fluorescence, respectively. The fluorescence intensities were measured using Excitation/Emission wavelengths at 405/460nm, 485/535nm and 540/590nm for blue, green and red labels, respectively. This assay includes the red fluorescence data.
Tox21 Assay Protocol Summary: 2,000 HepG2 cells in 5 uL of culture medium (MEM containing 10% FBS) per well were dispensed into black wall/clear bottom 1536-well plates using a Multidrop Combi Dispenser (ThermoFisher Scientific, Waltham, MA). The assay plates were incubated overnight at 37 C to allow cell attachment to the well bottom, followed by the transfer of 23 nL compound or DMSO vehicle by a pintool work station (Kalypsys , San Diego, CA). After the assay plates were incubated for 1 hr at 37 C and 5% CO2, fluorescence intensities in the assay plates were measured by an Envision (PerkinElmer, Shelton, CT) plate reader using three labels for measuring blue, green and red fluorescence at […] 460, 535 and 590 nm respectively.
On the technique in general: Quantitative high-throughput screening tests each substance at several concentrations.
As to `CCc1cc(C2=C(C(=O)O)N(c3ccccc3C(F)(F)F)S(=O)(=O)c3ccccc32)cc2c1OCO2`, the Potency entry was “inactive”. Same read-out and setting: under `CCCOC(C(=O)OC1CCN(C)CC1)(c1ccccc1)c1ccccc1` stands “inactive”; under `CCCCCCc1ccc(-c2ccc(C#N)cc2)cc1`, “inactive”; under `CCCCC`, “inactive”. `O=C(O)C1(C(=O)Nc2ccc(Cl)cc2Cl)CC1`: the Potency entry was “inactive”. `CCN(CC)CCOC(=O)C(Cc1cccc2ccccc12)CC1CCCO1` (stereo not given): the fluorescence, relative to Rose Bengal was -0.202% [at 18.6 µM] (inactive).

`CC(=O)[O][Al]`: the Potency result was “inactive”. For `CN1CCC(N(Cc2cccs2)c2ccccc2)CC1`, the Potency entry was “inactive”. For the molecule `C[C@@H]1C[C@H]2O[C@@]3(O[C@@H]2C(C)(C)O)[C@H](O)[C@@]2(C)[C@@H]4CC[C@H]5C(C)(C)[C@@H](O[C@@H]6OC[C@@H](O)[C@H](O)[C@H]6O)CC[C@@]56C[C@@]46CC[C@]2(C)[C@@H]13`, the Potency entry was “inactive”. With `COc1cc2nc(N(C)CCCNC(=O)C3CCCO3)nc(N)c2cc1OC` (stereo not given), the fluorescence, relative to Rose Bengal is -0.119% [at 18.6 µM] (inactive). For `CN(C)CCN(Cc1ccc(Cl)cc1)c1ccccn1`, the fluorescence, relative to Rose Bengal was 0.0058% [at 18.6 µM] (inactive). Regarding `CO[C@@H]1[C@H](OC(=O)/C=C/C=C/C=C/C=C/C(=O)O)CC[C@]2(CO2)[C@H]1[C@@]1(C)O[C@@H]1CC=C(C)C`, the Potency result was “inactive”.

In the case of `NCC(=O)CCC(=O)O`, the Potency result was “inactive”. Same read-out and setting: under `C[C@@H](c1ncncc1F)C(O)(Cn1cncn1)c1ccc(F)cc1F` (stereo not given in full) stands “inactive”; under `C=CC(=O)OCCOc1ccccc1`, “inactive”. The same measure, in the same setting: under `CC(C)OC(=O)C(C)N(C(=O)c1ccccc1)c1ccc(F)c(Cl)c1` (stereo not given) stands “inactive”. Regarding `CC(=O)c1ccc2c(c1)N(CCCN1CCC(CCO)CC1)c1ccccc1S2`, the fluorescence, relative to Rose Bengal is -0.311% [at 18.6 µM] (inactive). For `CCC(Cl)CCC(Cl)C(Cl)CC(Cl)C(Cl)C(Cl)CCl` (stereo not given), the Potency entry was “inactive”. For `CCNc1cc(O)ccc1C`, the Potency result is “inactive”. Turning to `CN(C)c1ccc(CCO)cc1`, the Potency result is “inactive”.

Turning to `CCc1c(C(=O)NN2CCCCC2)nn(-c2ccc(Cl)cc2Cl)c1-c1ccc(Br)cc1`, the Potency result was “inactive”. Take `CCCCc1ncc(/C=C(\Cc2cccs2)C(=O)O)n1Cc1ccc(C(=O)O)cc1`: the Potency entry is “inactive”. Still for that read-out and setting: under `OC(CN1CCC(Cc2ccc(F)cc2)CC1)c1ccc(Cl)cc1` (stereo not given) stands “inactive”. The same measure, in the same setting: under `CC(C)CC(=O)C1C(=O)c2ccccc2C1=O` stands “inactive”.

For `COc1cc(C(=O)OCCCN2CCCN(CCCOC(=O)c3cc(OC)c(OC)c(OC)c3)CC2)cc(OC)c1OC`, the Potency entry was “inactive”. Take `O=C(OCCc1ccccc1)c1ccccc1`: the Potency result is “inactive”. Still for that read-out and setting: under `CCOc1ccc(N=Nc2ccc(/C=C/c3ccc(N=Nc4ccc(OCC)cc4)cc3S(=O)(=O)O)c(S(=O)(=O)O)c2)cc1` stands “inactive”; under `CC1=CC=C(C(C)C)CC1`, “inactive”; under `O=C1C(O)=C(O)C(=O)C(O)=C1O`, “inactive”. Still for that read-out and setting: under `COc1ccc(-c2nc3ccc(C4=NNC(=O)CC4C)cc3[nH]2)cc1` (stereo not given) stands “inactive”; under `Nc1cccc(S(=O)(=O)c2cccc(N)c2)c1`, “inactive”. For `CN1CCN(C(c2ccccc2)c2ccccc2)CC1`, the fluorescence, relative to Rose Bengal is 0.313% [at 18.6 µM] (inactive).

For the molecule `Cc1[nH]c(C)c(Cl)c(=O)c1Cl`, the Potency entry is “inactive”.

Regarding `CC1(c2ccccc2)OC(C(=O)O)=CC1=O` (stereo not given), the Potency result is “inactive”. Still for that read-out and setting: under `CCCCCCCC/C=C\CCCCCCCC(=O)OCC` stands “inactive”; under `CCCCC(CC)COC(=O)CCCCCCCCC(=O)OCC(CC)CCCC` (stereo not given), “inactive”; under `S=C([S-])NCCNC(=S)[S-].[Mn+2]`, “inactive”.

With `CCCCCCCCO[C@@H]1O[C@H](CO)[C@@H](O)[C@H](O)[C@H]1O`, the Potency result is “inactive”. Still for that read-out and setting: under `OC(C#CCN1CCCC1)(c1ccccc1)c1ccccc1` stands “inactive”; under `CC(C)C[C@H]1C(=O)N2CCC[C@H]2[C@]2(O)O[C@](NC(=O)[C@@H]3C=C4c5cccc6[nH]c(Br)c(c56)C[C@H]4N(C)C3)(C(C)C)C(=O)N12`, “inactive”.
